Results on 8 compounds are retold here after PubChem BioAssay (NCI).

This is part of a sample that, as a whole, favours compounds with a hit. Of some 83,000 tested, about 20% had one in any assay.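 Interpretation: 100, growth as untreated; towards 0, rising growth inhibition; 0, no net growth; 0 to -100, cell death. Compounds scoring below 10 were considered active.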 Values without a mark were called inactive. Calls of active or inactive are those of the source.

Common to all, as to assay: NCI-60 one-dose screen, 48 h (100 = growth as untreated, 0 = no growth, -100 = all killed)
The test system of one experiment is SK-MEL-2 melanoma. Conditions: 10 µM unless noted.
A further experiment has as its system EKVX NSCLC. As to conditions: 10 µM unless noted.
The next experiment relates to SN12C renal. Conditions: 10 µM unless noted.
For another experiment, the system named is UO-31 renal. As to conditions: 10 µM unless noted.
A further experiment deals with TK-10 renal. Conditions: 10 µM unless noted.
For another experiment, the system named is ACHN renal. As to conditions: 10 µM unless noted.
For a further experiment, the system named is CAKI-1 renal. Conditions: 10 µM unless noted.
Another experiment concerns A498 renal. As to conditions: 10 µM unless noted.
The subject of another experiment is MOLT-4 leukemia. As to conditions: 10 µM unless noted.
Another experiment concerns SR leukemia. As to conditions: 10 µM unless noted.
A further experiment relates to RPMI-8226 leukemia. Conditions: 10 µM unless noted.
The next experiment concerns OVCAR-8 ovarian. Conditions: 10 µM unless noted.
A further experiment relates to OVCAR-5 ovarian. Conditions: 10 µM unless noted.
Another experiment relates to SK-OV-3 ovarian. Conditions: 10 µM unless noted.
For another experiment, the system named is IGROV1 ovarian. As to conditions: 10 µM unless noted.
A further experiment deals with OVCAR-3 ovarian. As to conditions: 10 µM unless noted.
The subject of the next experiment is HS 578T breast. Conditions: 10 µM unless noted.
A further experiment concerns NCI/ADR-RES ovarian. As to conditions: 10 µM unless noted.
A further experiment has as its system CCRF-CEM leukemia. As to conditions: 10 µM unless noted.
Another experiment deals with OVCAR-4 ovarian. Conditions: 10 µM.

Take `C=C(CC(=O)OC)C(C)=O`: the growth in the experiment on SK-MEL-2 melanoma was 118%; in the experiment with EKVX NSCLC, 99%; with SN12C renal, 100%; with UO-31 renal it was 88.2%; in the experiment with TK-10 renal, 107%; in the experiment on ACHN renal, 109%. The growth is 101% in the experiment with CAKI-1 renal; 95.1% with A498 renal; 95.2% in the experiment on MOLT-4 leukemia; 112% with SR leukemia; 120% in the experiment on RPMI-8226 leukemia; 107% in the experiment with OVCAR-8 ovarian. Also, the growth in the experiment on OVCAR-5 ovarian is 112%; with SK-OV-3 ovarian, 103%; in the experiment on IGROV1 ovarian, 101%; in the experiment on OVCAR-3 ovarian it was 106%; in the experiment with HS 578T breast it was 96.5%; with NCI/ADR-RES ovarian, 113%.

As to `COc1ccc(C2=C(c3cn(C)c4ccccc34)C(=O)OC2)cc1OC`, the growth with SK-MEL-2 melanoma was 33.6%; in the experiment on EKVX NSCLC it was 53%; in the experiment on SN12C renal, 36.9%; in the experiment on UO-31 renal, 25%; in the experiment with TK-10 renal it was 61.4%; in the experiment with ACHN renal, 34%. In addition, the growth in the experiment with CAKI-1 renal is 25.6%; in the experiment with CCRF-CEM leukemia, 31.2%; with MOLT-4 leukemia, 32.4%; in the experiment with SR leukemia it was 29.1%; with RPMI-8226 leukemia, 40%; in the experiment with OVCAR-8 ovarian it was 47.8%. Also, the growth in the experiment with OVCAR-5 ovarian was 64.9%; in the experiment with OVCAR-4 ovarian, 39.8%; with IGROV1 ovarian it was 43.4%; in the experiment on OVCAR-3 ovarian it was -8.6% (active); in the experiment on HS 578T breast, 22.5%; with NCI/ADR-RES ovarian it was 22.7%.

For the compound `O=C1CN(Cc2ccc(C(=O)NO)cc2)C(=O)[C@@H](Cc2ccccc2)N1`, the growth in the experiment with SK-MEL-2 melanoma is 112%; in the experiment with EKVX NSCLC, 98.9%; in the experiment on SN12C renal, 102%; with UO-31 renal, 92.9%; in the experiment with TK-10 renal, 106%; in the experiment with ACHN renal it was 103%. Also, the growth in the experiment with CAKI-1 renal was 94.1%; in the experiment with A498 renal, 94.7%; in the experiment on MOLT-4 leukemia it was 101%; with SR leukemia, 113%; with RPMI-8226 leukemia it was 102%; in the experiment on OVCAR-8 ovarian it was 95.6%. The growth in the experiment with OVCAR-5 ovarian is 101%; with SK-OV-3 ovarian it was 96.5%; with IGROV1 ovarian, 106%; in the experiment with OVCAR-3 ovarian, 109%; with HS 578T breast it was 101%; with NCI/ADR-RES ovarian, 110%.

For the compound `CCCCCCCCCCCCCCNC(=O)Nc1ccc(Cl)c(Cl)c1`, the growth in the experiment with SK-MEL-2 melanoma was 14.5%; in the experiment with EKVX NSCLC, 31.9%; in the experiment with SN12C renal, 20.2%; with UO-31 renal, 8.71% (active); in the experiment with TK-10 renal, 41.3%; in the experiment on ACHN renal it was 9.14% (active). In addition, the growth in the experiment with CAKI-1 renal is 10.8%; in the experiment with A498 renal, 96.7%; in the experiment on MOLT-4 leukemia, 103%; in the experiment with SR leukemia, 95%; in the experiment on RPMI-8226 leukemia, 72.6%; in the experiment with OVCAR-8 ovarian, 30.5%. Moreover, the growth with OVCAR-5 ovarian was 64.8%; in the experiment with OVCAR-4 ovarian, 24.7%; in the experiment with SK-OV-3 ovarian it was 73%; in the experiment on OVCAR-3 ovarian, 15.5%; with HS 578T breast, 84.2%; in the experiment on NCI/ADR-RES ovarian it was -0.731% (active).

Turning to `c1ccc(-c2nc(N3CCCNCC3)c3nc(-c4ccccc4)oc3n2)cc1`, the growth was 102% with SK-MEL-2 melanoma; 62.8% with EKVX NSCLC; -22.5% (active) in the experiment on SN12C renal; 51.1% in the experiment with UO-31 renal; -47.3% (active) with TK-10 renal; -53.5% (active) with ACHN renal. Moreover, the growth in the experiment on CAKI-1 renal is 40.1%; in the experiment on A498 renal it was 69.9%; in the experiment with MOLT-4 leukemia it was 0.525% (active); in the experiment with SR leukemia, 0.248% (active); in the experiment with RPMI-8226 leukemia, -15.7% (active); with OVCAR-8 ovarian it was 59.5%. In addition, the growth with OVCAR-5 ovarian was 87.9%; in the experiment on OVCAR-4 ovarian, 76.3%; in the experiment on IGROV1 ovarian, -56% (active); with OVCAR-3 ovarian, -69.8% (active); in the experiment with HS 578T breast, 83.6%.

For the compound `Clc1ccc(N2CCN(CCCN3CCN(c4cccc(Cl)c4)CC3)CC2)cc1`, the growth was 96.7% with SK-MEL-2 melanoma; 41.9% in the experiment on EKVX NSCLC; 64.2% with SN12C renal; 36.6% with UO-31 renal; 41.4% in the experiment with TK-10 renal; 71.6% with ACHN renal. Further, the growth in the experiment with CAKI-1 renal was 42.7%; in the experiment with A498 renal, 60.4%; in the experiment with MOLT-4 leukemia, 43.7%; with SR leukemia, 15.4%; in the experiment with RPMI-8226 leukemia, 24.9%; in the experiment on OVCAR-8 ovarian, 70.7%. For the same compound, the growth in the experiment with OVCAR-5 ovarian is 78.9%; in the experiment with OVCAR-4 ovarian it was 55.7%; with OVCAR-3 ovarian, 66.4%; in the experiment with HS 578T breast, 103%; in the experiment with NCI/ADR-RES ovarian, 65.5%.

With `CCN(CC)CCCNCc1cc(-c2ccccc2)nc2ccccc12`, the growth with SK-MEL-2 melanoma was 109%; in the experiment on EKVX NSCLC it was 93.7%; in the experiment with SN12C renal it was 48%; in the experiment on UO-31 renal, 23.7%; in the experiment on TK-10 renal, 46.8%; in the experiment with ACHN renal it was 101%. Moreover, the growth with CAKI-1 renal is 100%; with CCRF-CEM leukemia, 11.8%; with MOLT-4 leukemia it was 8.2% (active); with SR leukemia it was 4.37% (active); in the experiment on RPMI-8226 leukemia, 20%; with OVCAR-8 ovarian, 35.1%. For the same compound, the growth with OVCAR-5 ovarian is 109%; with OVCAR-4 ovarian it was 56.3%; with SK-OV-3 ovarian, 92.4%; with OVCAR-3 ovarian it was 35.7%; in the experiment with NCI/ADR-RES ovarian, -32% (active).

In the case of `c1ccc2c(c1)CN(CCCN1CCOCC1)C2`, the growth in the experiment with SK-MEL-2 melanoma was 105%; in the experiment with EKVX NSCLC it was 100%; with SN12C renal, 96.6%; with UO-31 renal it was 93.1%; in the experiment with TK-10 renal, 95.4%; in the experiment with ACHN renal, 100%. Further, the growth is 87.2% in the experiment with CAKI-1 renal; 102% in the experiment with CCRF-CEM leukemia; 103% in the experiment on MOLT-4 leukemia; 97.8% in the experiment on SR leukemia; 95.5% with RPMI-8226 leukemia; 102% with OVCAR-8 ovarian. Also, the growth in the experiment with OVCAR-5 ovarian was 99.1%; with OVCAR-4 ovarian, 102%; in the experiment on SK-OV-3 ovarian, 102%; with IGROV1 ovarian it was 101%; in the experiment with HS 578T breast, 109%; in the experiment with NCI/ADR-RES ovarian, 98.7%.
